Assay outcomes (PubChem BioAssay)
KDM5B inh: KDM5B demethylase inhibition; Q9UGL1; KDM5B demethylase, FDH-coupled NADH fluorescence (FDH is formaldehyde dehydrogenase); Potency, µM (doses to about 57.7 µM), most hits filed as inhibitors; actives 2.6% (n = 220,000); active = well fitted inhibition curve with a large enough effect; note: 0% is about no effect; nearly all actives have a fitted effect of over 70% in size
Target sequence (Q9UGL1 whole entry, looked up): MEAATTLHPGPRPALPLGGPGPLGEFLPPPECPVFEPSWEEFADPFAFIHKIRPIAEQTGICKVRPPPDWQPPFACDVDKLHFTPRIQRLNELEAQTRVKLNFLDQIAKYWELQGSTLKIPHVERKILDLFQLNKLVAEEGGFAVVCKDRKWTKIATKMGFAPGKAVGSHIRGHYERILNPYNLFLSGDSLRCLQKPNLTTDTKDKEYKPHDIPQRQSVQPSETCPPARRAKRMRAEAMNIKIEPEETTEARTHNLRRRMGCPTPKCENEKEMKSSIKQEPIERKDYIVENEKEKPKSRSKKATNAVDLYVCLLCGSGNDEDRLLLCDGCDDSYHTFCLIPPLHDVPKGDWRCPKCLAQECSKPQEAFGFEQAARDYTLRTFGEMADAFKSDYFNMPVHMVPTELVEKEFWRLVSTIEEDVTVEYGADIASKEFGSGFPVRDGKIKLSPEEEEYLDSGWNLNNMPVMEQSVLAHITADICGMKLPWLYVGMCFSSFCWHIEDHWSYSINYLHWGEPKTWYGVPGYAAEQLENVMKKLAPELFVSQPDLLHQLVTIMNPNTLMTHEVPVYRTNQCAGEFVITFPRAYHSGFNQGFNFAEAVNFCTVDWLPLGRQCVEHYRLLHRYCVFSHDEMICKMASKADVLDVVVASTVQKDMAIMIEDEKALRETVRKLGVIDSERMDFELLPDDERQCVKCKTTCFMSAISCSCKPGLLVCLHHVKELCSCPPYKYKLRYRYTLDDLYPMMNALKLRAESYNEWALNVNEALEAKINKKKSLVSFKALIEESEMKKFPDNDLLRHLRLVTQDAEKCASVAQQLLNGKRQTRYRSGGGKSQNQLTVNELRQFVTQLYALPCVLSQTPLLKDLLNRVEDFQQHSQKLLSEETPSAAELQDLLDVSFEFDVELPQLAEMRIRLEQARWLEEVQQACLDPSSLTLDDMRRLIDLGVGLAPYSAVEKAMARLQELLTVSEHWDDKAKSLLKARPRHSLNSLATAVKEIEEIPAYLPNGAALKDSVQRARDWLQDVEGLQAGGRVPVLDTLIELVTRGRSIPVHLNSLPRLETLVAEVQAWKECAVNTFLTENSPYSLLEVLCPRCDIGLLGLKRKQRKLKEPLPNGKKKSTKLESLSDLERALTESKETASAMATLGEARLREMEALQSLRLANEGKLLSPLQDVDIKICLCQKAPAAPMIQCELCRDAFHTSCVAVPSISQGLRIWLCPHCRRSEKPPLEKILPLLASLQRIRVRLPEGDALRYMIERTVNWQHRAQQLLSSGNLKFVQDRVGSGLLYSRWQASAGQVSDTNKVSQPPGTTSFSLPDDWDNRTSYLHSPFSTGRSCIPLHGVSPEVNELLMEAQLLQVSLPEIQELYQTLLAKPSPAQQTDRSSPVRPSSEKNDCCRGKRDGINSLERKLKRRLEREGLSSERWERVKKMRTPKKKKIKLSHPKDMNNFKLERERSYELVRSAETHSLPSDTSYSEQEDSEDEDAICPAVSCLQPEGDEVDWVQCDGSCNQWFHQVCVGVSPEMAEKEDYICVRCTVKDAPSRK
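qHTS format, multiple compound concentrations. Buffer 50 mM HEPES pH 7.5/0.01% Tween-20; 200 nM KDM5BΔAP final; 10 min compound preincubation; substrate-mix levels 12.5 µM peptide, 25 µM α-KG, 0.25 mM NAD⁺; 30 min RT; ΔRFU.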
Starred values were filed as active, the others as inactive; i = inactive; ! = not active in a repeat. The full list was thinned out, with hits kept by preference. Potency is the fitted concentration of half-maximal effect.

SMILES	KDM5B inh
Cc1nn2c(c1-c1ccccc1-c1ccccc1)N(Cc1ccc(O)cc1)CCC2	28.2µM*
CCCCNC(=O)C1c2ccccc2C(=O)N(CCOC)C12CCCCC2 (stereo unspecified)	i
Cc1cccc(-c2nc3c(Br)c(N)c(Br)cc3o2)c1	i
COc1cccc(-c2ccccc2NC(=O)C2CCN(Cc3ccc(F)cc3)CC2)c1	i
CCc1ccc(C(=O)NC2CCN(c3cc(-c4ccc(OC)cc4)[nH]n3)CC2)cc1	i
C=CCNC(=O)N[C@H]1C[C@H]2C(=O)Nc3ccc(/C=C/c4ccc(OC)cc4)cc3C(=O)N2C1	22.4µM*
Cc1ncnc(N2CCC(N3CCCC(C(=O)NCc4ccccn4)C3)CC2)c1C (stereo unspecified)	i
C=CCNc1nc(C(=O)OCC(=O)N(C)Cc2ccccc2)cs1	i
Cn1ccc2c(C(=O)NCc3cccnc3)nc(-c3ccc(F)cc3)cc21	i
Cc1ccc(NC(=S)NCCCO)cc1	i
O=C(Cc1ccsc1)N1CCC2(CC1)CN(c1ccncn1)CC2CO (stereo unspecified)	i
O=C1CC(c2c[nH]c3ccccc23)C(=O)N1c1cccc(Br)c1 (stereo unspecified)	i
c1ccc(-c2nc3ncccc3[nH]2)nc1	31.6µM*!
Cc1nn(-c2ccccc2)c(Oc2ccc(F)cc2F)c1CCC(=O)N(C)C(C)C	i
O=C(c1cc(F)cc(F)c1)N1CCC(CN2CCOCC2)CC1	i
COc1ccccc1-c1cnc(NC(=O)c2cnccn2)c2c1CCO2	35.5µM*
COC1CN(c2cccc(F)c2)C12CCN(C(=O)NCCc1ccccc1)CC2 (stereo unspecified)	i
O=C(NCCCO)c1ccc2c(c1)C1(CCN(CC3CC3)C1)CN2Cc1ccccc1 (stereo unspecified)	35.5µM*
COc1cc(C(=O)N2CCN(c3ncccn3)CC2)cc(Cl)c1OC	i
CS(=O)(=O)N1CCc2cc(C(=O)Nc3cccc(-c4nnc5n4CCCCC5)c3)ccc21	i
O=c1cc(-c2ccccn2)oc2c(-c3ccc(CO)cc3)nccc12	28.2µM*
Cc1cc(C)n(-c2cccc(CN(C)C(=O)Cn3nnnc3CN3CCOCC3)c2)n1	i
CC(=O)Nc1cc(C(=O)N2CCC(C)CC2)c2ccc(C)nc2c1	22.4µM*
N#Cc1cccc(-c2ccnc(N[C@H]3CO[C@H]4[C@@H]3OC[C@H]4OC(=O)Nc3ccc(Oc4ccccc4)cc3)n2)c1	i
O=C(NCc1ccc(F)cc1)c1nc(-c2ccc(F)cc2)c2cnccn12	35.5µM*
SMILES	KDM5B inh
CC(C)n1cc(CN2CCC3(CC2)CC(C(=O)N2CCOCC2)N(C)C3)c2ccccc21 (stereo unspecified)	i
O=C(c1cc2cc(Cl)cc(Cl)c2oc1=O)N1CCN(Cc2ccccc2)CC1	i
CC(=O)Nc1ccc(S(=O)(=O)N[C@H]2CO[C@H]3[C@@H]2OC[C@@H]3Nc2nccc(-c3ccco3)n2)cc1	22.4µM*
Cc1ccccc1-n1nc(C)c(CCC(=O)NC(C)C)c1Oc1ccccc1	i
CC(OC(=O)C1=COCCO1)C(=O)Nc1ccc(N2CCOCC2)cc1 (stereo unspecified)	i
CN(CCC#N)C(=O)COC(=O)c1nn(Cc2ccccc2)c(=O)c2ccccc12	i
Cc1ccc(C(CC(=O)N2CCc3ccccc3C2)c2cn(C)c3ccccc23)cc1 (stereo unspecified)	17.8µM*
Cc1cccc(C)c1-c1nc(C(=O)N(C)C)n2ccccc12	39.8µM*
Cc1ccc(-c2ccc3nnc(CNC(=O)c4ccccc4F)n3n2)cc1C	28.2µM*
Cc1cccc(OCC(=O)Nc2cc(-c3nn(C)c(=O)c4ccccc34)ccc2N2CCOCC2)c1	i
Cc1ccc(-c2nnc3ccc(N4CCCC4)nn23)nc1	i
CCNC(=O)NC(=O)C(C)N(C)Cc1ccc(C(F)(F)F)cc1 (stereo unspecified)	i
O=C(/C=N/O)Nc1cccc([N+](=O)[O-])c1	i
COc1cccc(-c2nc(CSCC(=O)NCc3ccc(C)cc3)c(C)o2)c1	i
CN1CCN(C(=O)CCNc2nc(Cl)nc3nc[nH]c23)CC1	i
COCc1ccc2c(c1)c(OC(C)(C)C(=O)NCCCn1ccnc1)nn2Cc1cccnc1	i
COc1ccccc1CN1Cc2cc(NC(=O)Cc3ccc(F)cc3)ccc2OC(C)C1=O (stereo unspecified)	i
COCc1ccc(C(=O)N[C@@H]2CCOC[C@H]2OCc2ccccc2)s1	i
O=C(NCCc1ccc(Cl)cc1)c1nc(-c2ccc(F)cc2)c2ccccn12	25.1µM*
Cc1ccc(C(=O)NC2CCC(C)CC2)cc1C (stereo unspecified)	i
CC(C)c1ncncc1C(=O)O	i
N#Cc1ccc(NCCc2cccc3cccnc23)nc1	i
CC(CCc1ccccc1)NC(=O)c1ccc2nccn2c1 (stereo unspecified)	35.5µM*
O=C(NCCOc1cccnc1)c1cn(Cc2cccc(C(F)(F)F)c2)nn1	i
CN(C)c1ccc(Nc2nc(-c3ccc([N+](=O)[O-])cc3)nc3ccccc23)cc1	i
SMILES	KDM5B inh
O=C(CSc1ccc2c(c1)OCCCO2)NC(c1ccccc1)c1ccccc1	i
CC(C)(C)NC(=O)c1ccc(NC(=O)C2CCCC2)cc1	i
COc1ccnc(-c2nnc3ccc(N4C[C@@H](C)O[C@@H](C)C4)nn23)c1	i
CCC(=O)N(C1CCOCC1)C1CCN(S(=O)(=O)c2ccccc2Cl)CC1	i
Cn1nccc1-c1cc2c(ccn2C)c(C(=O)NCc2cccnc2)n1	i
Cc1ccc(C(=O)NCc2nc(C)cs2)c(C)c1	i
Cc1ccc2oc(-c3ccc(NC(=O)c4ccc(C)c([N+](=O)[O-])c4)cc3)nc2c1	i
COc1ccccc1CNc1ncncc1-c1nc(-c2ccccc2)no1	31.6µM*
O=C(COC(=O)c1cc2ccccc2oc1=O)NCc1ccccc1Cl	i
N#CCSc1ccccc1C(=O)NC1CC1	i
CCCCNC(=O)c1ccc2c(c1)N(Cc1ccccc1)C(=O)CS2=O (stereo unspecified)	i
CN1CCC(N2CC[C@H](c3nc4ccccc4[nH]3)C2)CC1	i
O=C(Nc1cccc2ncccc12)C1CCCN(S(=O)(=O)c2ccccc2)C1 (stereo unspecified)	i
O=C(CCn1c(=O)oc2ccccc21)Nc1cccc(S(=O)(=O)N2CCCC2)c1	i
CC(C)(C)NC(=O)c1ccc(NC(=O)C2(C)CC2(Cl)Cl)cc1 (stereo unspecified)	i
COc1cccc(-c2ocnc2C(=O)Nc2ccccc2OC)c1	i
CN(C(=O)COc1ccc2c(-c3ccccc3)cc(=O)oc2c1)C1(C#N)CCCCC1	i
CC(C)CNC(=O)NCCn1c(-c2ccccc2)nc2ccccc21	i
CCOC(=O)c1cnn(-c2ccc(C(=O)Nc3ccc(Br)cc3)cc2)c1N	i
Cc1ccc(C(=O)Nc2ccccc2SC2CCCC2)cn1	i
CSc1ccc(C(C)NC(=O)c2ccc(F)cc2)cc1 (stereo unspecified)	i
O=C(c1cc(F)ccc1F)N1CCC2(CC1)N=C(c1ccc(Cl)cc1)NO2	22.4µM*
Cc1cc(C)cc(NC(=O)Cn2c(N3CCc4ccccc4C3)nc(C)cc2=O)c1	i
CNC(=O)c1ccc(/C=C/C(=O)c2ccc(OCCC(C)C)cc2)cc1	i
COC[C@@H]1CN(C(=O)c2cc3ccccc3[nH]2)C[C@H]1c1ccncc1	i
